Experimental data as given in PubChem BioAssay (NCI).
“And” between values parts separate entries of the source, which are not always exact repeats. Equal values may be shown once. This is part of a sample that, as a whole, favours compounds with a hit. Of some 79,000 tested, about 15% had one in any assay. Values without a mark were called inactive. The source made the active and inactive calls. Rule as the data show it: active = growth inhibition above about 70%; inactive = the rest. *1 amine or outer side, *2 acyl side, *3 side chain or, on linkers, in order; H or OH if unused. Where a SMILES comes first, the peptide text is derived from it. [ ]: non-standard residue; d: D form. The star is where a group is joined. X5 = CCC(=O)CC1CC(C)CC(C(=O)[*:2])N1[*:1]; X4 = CCCCCCCCC(C)C(=O)*; Aib = CC(C)(N)C(=O)O; X6 = CC(CN(C)CCO)N*

Assay: NCI Yeast Anticancer Drug Screen. Data for the sgs1 mgt1 strain (AID 161);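 also: 0% = growth of cultures given vehicle only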
Conditions: S. cerevisiae sgs1 mgt1 strain, active compounds read high
Experimental: Growth inhibition of yeast strains with defined genetic alterations is measured as a screen for potential anti-cancer activity. Selected strains with alterations in DNA damage repair or cell cycle control were exposed to compounds and growth inhibition was measured relative to vehicle treated controls. The strain used in this assay is sgs1 mgt1

[1] = at 5.0 µM (retest, dose inferred, filed as 0.5)
[2] = at 50.0 µM (retest, dose inferred, filed as 5.0)

Row | SMILES | growth inhibition [1] | growth inhibition [2] | growth inhibition (at 50.0 µM)
1 | COc1cc(/C=C/c2ccnc3ccccc23)cc(OC)c1OC | 14% | 93% (active) | 88.2% (active)
2 | O=C1c2ccccc2-c2ccc(O)cc21 | 28% | 93% (active) | –
3 | CC(=O)Nc1ccc(/C=N/NC(=S)NCC(C)C)cc1 | -1% | 7% | –
4 | CCC[CH2][Sn]([CH2]CCC)([CH2]CCC)[O]C(=O)C(OC(C)=O)c1ccccc1 (configuration not stated) | 99% (active) | 99% (active) | 91.5% (active)
5 | Cc1cc(=O)oc2cc(O)cc(O)c12 | -11% | -4% | -8.8%
6 | CCCCCCN(CCCCCC)CCCNc1nccc2ccccc12 | 2% | 88% (active) | 56.9%
7 | O=[N+]([O-])c1ccc2nc3ccccc3[n+]([O-])c2c1 | 33% | 100% (active) | –
8 | O=C(/C(Cl)=N/O)c1ccc(-c2ccccc2)cc1 | 2% | 98% (active) | 95.5% (active)
9 | COc1cc(NC(=O)C2=C(C)NC(C)=C(C(=O)Nc3cc(OC)c(Cl)cc3OC)C2c2cccc([N+](=O)[O-])c2)c(OC)cc1Cl | 6% | 95% (active) | 96.9% (active)
10 | Fc1cccc(F)c1C1SCc2nc3cc4ccccc4cc3n21 (configuration not stated) | 23% | 47% | 78.5% (active)
11 | CN1CSC(=S)N(Cc2ccccc2)C1 | 15% | 67% | 86.6% (active)
12 | CCCCCCCCC(C)C(=O)N1CCCC1C(=O)N1C(CC(=O)CC)CC(C)CC1C(=O)NC(C)C(=O)NC(C)(C)C(=O)NC(C)(C)C(=O)NC(C(=O)NC(C)C(=O)NC(C)(C)C(=O)NC(C)(C)C(=O)NC(C)CN(C)CCO)C(C)CC (configuration not stated) (X4-P[X5]A[Aib][Aib]IA[Aib][Aib]-X6; configuration not given here) | 99% (active) | 100% (active) | 92.8% (active)
13 | CCOc1ccc(NC(=O)/C(=N\N)C(C(=O)OC)c2nc3ccc(Cl)cc3[nH]c2=O)cc1 (configuration not stated) | -8% | -3% | -24.4%
14 | C1CN(CCN2CCOCC2)CCO1 | – | – | 9.35% and 13.6%
15 | CCCCCCCc1ccc(OC2OC(COC(C)=O)C(OC(C)=O)C(OC(C)=O)C2OC(C)=O)cc1 (configuration not stated) | – | – | -30.4% and 1.4%
16 | Oc1ccc2ccccc2c1CNCc1c(O)ccc2ccccc12 | – | – | 6% and 1.7%
17 | CN(C)C | – | – | 10.4% and -17.1%
18 | CN1C(=O)N/C(=C\c2ccc(S(=O)(=O)N/N=C\C(O)C(O)C(O)C(O)CO)cc2)C1=O (configuration not stated) | – | – | 17.9% and -4.2%
19 | O=C(O)/C=C/c1cccc(Cl)c1 | – | – | 3.25% and -12.2%
